From PubChem BioAssay
Calls of active or inactive are those of the source. Unless noted, the rule behind the calls is not given here.

Columns and labels:
[1] = A549 cell viability effects, profiling panel, calcein-AM fluorescence, 48 h, basal (AID 1162); details: higher = more signal; note: test concentration not given here
[2] = adipocyte viability effects, profiling panel, cell-based, 3T3-L1 adipocytes, calcein-AM fluorescence, 48 h, basal (AID 1163); details: 3T3-L1 adipocytes viability, higher = more signal; note: test concentration not given here
[3] = HepG2 cell viability effects, profiling panel, calcein-AM fluorescence, 48 h, basal (AID 1164); details: higher = more signal; note: test concentration not given here
[4] = MM1S cell viability effects, profiling panel, calcein-AM fluorescence, 48 h, basal (AID 1165); details: higher = more signal;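 note: viability of MM1S multiple myeloma cells under basal unstimulated conditions; test concentration not given here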
[5] = basal RPMI8226 viability, no added stimulus, profiling panel, cell-based, calcein-AM fluorescence, 48 h, PK04 Diversity Set (AID 1166); details: RPMI8226 myeloma viability, higher = more signal;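 note: cells grown under basal conditions without added stimulus; test concentration not given here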
[6] = basal HepG2 mitochondrial membrane potential changes, profiling panel, cell-based, JC-1 fluorescence, 24 h, 100 nL compound (AID 1167); details: higher = more signal; note: test concentration not given here
[7] = basal 3T3-L1 adipocyte mitochondrial potential changes, profiling panel, cell-based, JC-1 fluorescence, 3T3-L1 adipocytes, 24 h, 100 nL compound (AID 1168); details: JC-1 mitochondrial fluorescence, higher = more signal, called active from +8 up or from −8 down; note: test concentration not given here
[8] = basal RPMI8226 mitochondrial membrane potential changes, profiling panel, cell-based, JC-1 fluorescence, 24 h, 100 nL compound (AID 1169); details: RPMI8226 myeloma, JC-1 mitochondrial potential fluorescence, higher = more signal; note: test concentration not given here
[9] = basal MM1S mitochondrial membrane potential changes, profiling panel, cell-based, JC-1 fluorescence, 24 h, 100 nL compound (AID 1170); details: higher = more signal; note: test concentration not given here
[10] = A549 lung cancer cell viability effects, profiling panel, resazurin fluorescence, 24 h, PK04 Diversity Set (AID 1171); details: higher = more signal, called active from +8 up or from −8 down; note: test concentration not given here
[11] = HepG2 liver cancer cell viability effects, profiling panel, resazurin fluorescence, 24 h, PK04 Diversity Set (AID 1172); details: higher = more signal; note: test concentration not given here
[12] = basal S. cerevisiae growth modulation, no modifier, primary screen, OD600, strain BY4716, 24 h, basal condition (AID 1173); details: OD600, 24 h, higher = more signal, called active from +8 up or from −8 down
[13] = MM1S myeloma cell viability, profiling panel, resazurin fluorescence, basal, 24 h, PK04 Diversity Set (AID 1174); details: higher = more signal, called active from +8 up or from −8 down;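 note: MM1S multiple myeloma cell line; test concentration not given here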
[14] = target: Dihydroorotate dehydrogenase (quinone), mitochondrial (Plasmodium falciparum (isolate 3D7)) (UniProt Q08210); test: PfDHODH enzyme inhibitors, primary screen, biochemical, C-terminal His tag, absorbance 600 nm (AID 1175); details: DCIP absorbance 600 nm, higher = more signal, called active from +8 up or from −8 down;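 note: recombinant parasite enzyme with a five histidine tag at its C terminus; test concentration not given here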
[15] = P. aeruginosa biofilm formation inhibitors, primary screen, strain PAO1, LB-PBS medium, absorbance 600 nm (AID 1176); note: test concentration not given here; details: P. aeruginosa PAO1 growth/biofilm, A600, 12 h; higher = more signal
[16] = S. cerevisiae RM11-1a growth modifiers, primary screen, strain RM11-1a, OD600, basal, 24 h (AID 1177); details: OD600, 24 h, higher = more signal, called active from +8 up or from −8 down;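 note: cultures grown under basal conditions with no added stressor; test concentration not given here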
[17] = E. coli acrAB mutant growth effects, primary screen, E. coli filamentation inducers, strain DRC39, OD650, 24 h (AID 1178); details: higher = more signal, called active from +8 up or from −8 down;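 note: growth measured as culture turbidity by optical density at 650 nm; test concentration not given here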
[18] = E. coli acrAB mutant growth effects, primary screen, E. coli filamentation inducers, strain DRC39, OD650, 48 h (AID 1179);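 note: screen aims at cell division blockers that make cells filament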; details: E. coli DRC39 delta-acrAB growth, higher = more signal, called active from +8 up or from −8 down
[19] = RPMI8226 myeloma cell viability, profiling panel, resazurin fluorescence, basal, 24 h, PK04 Diversity Set (AID 1180); details: higher = more signal;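 note: RPMI8826 multiple myeloma cell line at 5000 cells per well; test concentration not given here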
[20] = target: E3 ubiquitin-protein ligase XIAP (Homo sapiens) (UniProt P98170); test: XIAP binders, primary screen, biophysical, small-molecule microarray, fluorescence 635 nm (AID 1181); details: small-molecule microarray binding, higher = more signal;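 note: score merges 667 nm emission and signal to noise over triplicate slides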
Chain of E3 ubiquitin-protein ligase XIAP (Homo sapiens) (P98170 whole entry, looked up): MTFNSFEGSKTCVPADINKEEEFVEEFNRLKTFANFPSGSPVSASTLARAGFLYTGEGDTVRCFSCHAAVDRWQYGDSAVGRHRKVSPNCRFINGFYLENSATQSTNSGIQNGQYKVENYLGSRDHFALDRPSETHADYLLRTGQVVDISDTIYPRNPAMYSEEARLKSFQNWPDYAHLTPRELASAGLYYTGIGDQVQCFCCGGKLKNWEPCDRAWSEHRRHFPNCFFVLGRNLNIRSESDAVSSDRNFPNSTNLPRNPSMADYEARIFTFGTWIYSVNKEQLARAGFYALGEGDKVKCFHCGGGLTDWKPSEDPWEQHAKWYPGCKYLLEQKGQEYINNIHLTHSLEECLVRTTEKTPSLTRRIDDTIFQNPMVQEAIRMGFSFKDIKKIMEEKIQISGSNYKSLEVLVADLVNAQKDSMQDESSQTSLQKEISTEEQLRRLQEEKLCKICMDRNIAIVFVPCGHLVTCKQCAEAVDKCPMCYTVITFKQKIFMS

Chain of Dihydroorotate dehydrogenase (quinone), mitochondrial (Plasmodium falciparum (isolate 3D7)) (Q08210 whole entry, looked up): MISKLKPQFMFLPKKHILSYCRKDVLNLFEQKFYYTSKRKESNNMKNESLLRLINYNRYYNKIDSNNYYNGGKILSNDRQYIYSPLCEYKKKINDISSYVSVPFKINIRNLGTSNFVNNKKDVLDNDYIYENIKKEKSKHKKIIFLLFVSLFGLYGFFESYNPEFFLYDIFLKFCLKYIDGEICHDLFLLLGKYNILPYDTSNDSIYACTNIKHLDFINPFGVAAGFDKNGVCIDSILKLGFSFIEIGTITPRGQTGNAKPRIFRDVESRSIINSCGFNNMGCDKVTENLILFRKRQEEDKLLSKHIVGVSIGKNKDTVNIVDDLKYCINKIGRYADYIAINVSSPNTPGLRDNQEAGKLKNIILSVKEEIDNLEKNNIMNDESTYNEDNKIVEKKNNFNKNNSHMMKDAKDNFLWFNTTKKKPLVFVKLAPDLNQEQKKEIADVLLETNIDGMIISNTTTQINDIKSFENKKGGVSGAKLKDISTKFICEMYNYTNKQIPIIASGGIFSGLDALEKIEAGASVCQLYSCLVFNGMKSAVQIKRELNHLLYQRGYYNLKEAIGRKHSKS

Structure (SMILES) | z-score [1] | z-score [2] | z-score [3] | z-score [4] | z-score [5] | z-score [6] | z-score [7] | z-score [8] | z-score [9] | z-score [10] | z-score [11] | z-score [12] | z-score [13] | composite z-score [14] | z-score [15] | z-score [16] | z-score [17] | z-score [18] | z-score [19] | composite z-score [20]
COc1ccc([Si](C)(C)[C@@H]2[C@@H](CCO)O[C@]3(C(=O)N(Cc4ccc(N5CCCCC5=O)cc4)c4ccccc43)[C@H]2C)cc1 | 0.108 | -0.686 | -0.347 | -2.8 | -3.05 | 0.714 | 1.25 (inactive) | 0.88 | 0.572 | -1.78 (inactive) | -0.723 | -0.173 (inactive) | -0.75 (inactive) | -3.05 (inactive) | 1.45 (inactive) | 2.69 (inactive) | 1.99 (inactive) | 1.14 (inactive) | -2.24 | -0.184
CC(C)[Si](C#C[Si](C(C)C)(C(C)C)C(C)C)(O[C@H](C)c1cn([C@H](CO)Cc2ccccc2)nn1)C(C)C | 1.11 | -0.355 | 0.341 | -2.37 | 0.482 | 0.376 | 0.727 (inactive) | 0.362 | -0.156 | 0.637 (inactive) | 0.967 | 0.427 (inactive) | 0.786 (inactive) | -0.487 (inactive) | 1.01 (inactive) | -0.504 (inactive) | 1.17 (inactive) | 1.19 (inactive) | 1.04 | 0.0484
C=CCC(OC(C)=O)[C@@H]1[C@@H](N(Cc2cc3ccccc3o2)C(=O)c2ccc(-c3ccccc3)cc2)c2cc(OCCCO)ccc2N1C(=O)c1ccc2ccccc2c1 (stereo not given in full) | 0.48 | 1 | 0.063 | 0.532 | 0.299 | 1.81 | -1.11 (inactive) | 0.868 | 0.32 | 0.457 (inactive) | -0.98 | 1.9 (inactive) | 0.198 (inactive) | 0.396 (inactive) | 0.857 (inactive) | 0.454 (inactive) | -0.413 (inactive) | -0.787 (inactive) | -0.158 | -0.135
CC(CO)N1C(=O)[C@@H]2[C@H]3C(=O)OCC=C[C@H]3OC23C=CCN(C(C)(C)C)C(=O)[C@@H]13 (stereo not given in full) | -0.0702 | -0.643 | -0.711 | 1.08 | 0.0608 | -0.936 | -0.172 (inactive) | 0.127 | 0.0965 | -0.289 (inactive) | 0.0792 | 0.0031 (inactive) | -0.555 (inactive) | -1.08 (inactive) | -0.401 (inactive) | -0.505 (inactive) | -0.554 (inactive) | -0.762 (inactive) | -0.794 | 0.252
N#Cc1ccc(C(O)C2C=CC3C(=O)N(c4ccccc4)C(=O)C3N2Nc2ccccc2)cc1 (stereo not given) | -0.26 | 0.744 | -0.638 | 0.41 | -0.153 | -0.651 | 0.693 (inactive) | 0.173 | -0.482 | -1 (inactive) | -0.888 | -2.46 (inactive) | -0.697 (inactive) | -0.561 (inactive) | 1.06 (inactive) | -0.433 (inactive) | 0.366 (inactive) | 0.0165 (inactive) | -0.196 | 0.0537
O=C1O[C@H](c2ccccc2)[C@H](c2ccccc2)N2[C@H]1[C@@H](C(=O)N1CCN(c3ncccn3)CC1)[C@]1(C(=O)Nc3ccc(C#CC4(O)CCCCCC4)cc31)[C@H]2c1ccc(OCCO)cc1 | 0.282 | 1.11 | 0.473 | -0.699 | 0.148 | -1.73 | -0.309 (inactive) | -0.618 | -0.87 | 0.746 (inactive) | 0.204 | 1.82 (inactive) | -0.484 (inactive) | -0.884 (inactive) | 3.52 (inactive) | 3.34 (inactive) | -0.427 (inactive) | -0.0689 (inactive) | 0.478 | 0.258
NC(N)=NCCCn1cc(CNC(=O)[C@@H](N)Cc2ccccc2)nn1 | -0.531 | -0.637 | -0.948 | -0.0334 | -1.23 | -0.868 | -0.283 (inactive) | 0.714 | 0.225 | -0.414 (inactive) | -0.686 | -0.85 (inactive) | -0.433 (inactive) | -2.75 (inactive) | -0.264 (inactive) | -0.297 (inactive) | 0.19 (inactive) | -0.0439 (inactive) | -0.68 | 0.012
N#Cc1ccc(NN2C(C(O)c3ccc(F)cc3)C=CC3C(=O)N(c4ccccc4)C(=O)C32)cc1 (stereo not given) | -0.518 | -0.877 | 0.211 | -0.453 | -1.33 | -1.58 | -0.311 (inactive) | 0.321 | 0.153 | 0.133 (inactive) | -0.587 | -0.0167 (inactive) | -0.388 (inactive) | 0.37 (inactive) | 0.695 (inactive) | 0.222 (inactive) | -1.06 (inactive) | -0.405 (inactive) | -0.67 | 0.0651
C[C@H]1NC(=O)[C@@]23C(=O)N[C@@H](Cc4ccccc4)C2[C@H](C)[C@@]2(C)O[C@H]2C3/C=C/C/C=C\CNC(=O)[C@H](Cc2ccccc2)NC1=O (stereo not given in full) | -0.518 | 0.76 | -0.607 | 0.401 | -0.45 | 0.88 | -0.588 (inactive) | 0.331 | 1.02 | 0.0548 (inactive) | -0.466 | 0.303 (inactive) | -0.0253 (inactive) | 0.226 (inactive) | 1.24 (inactive) | 1.31 (inactive) | 0.513 (inactive) | 0.32 (inactive) | 0.0583 | 0.104
